Here are results for 20 compounds from PubChem BioAssay.

Experiment [1] is described as follows: antimalarial activity against Dd2 strain (AID 2302;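 active = growth inhibition above 50% at the single 2 µM test dose, taken to imply half-maximal potency below 2 µM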;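 note: 0% = DMSO untreated growth and 100% = chloroquine plus artemisinin killed control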). The conditions noted are these: P. falciparum Dd2 in RBCs, LDH growth readout, 72 h; at 2 µM; stronger effect = higher value.
A short description of experiment [2]: HepG2 cytotoxicity, primary screen, cytotoxicity control for P. falciparum antimalarial project, cell-based, ATP luminescence (AID 2303;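 active = inhibition above 50%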;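 note: 0% = DMSO wells and 100% = digitonin-killed cells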). Particulars: HepG2 viability, 24-48 h, at 10 µM, stronger effect = higher value.
In experiment [3] the target is L-lactate dehydrogenase (Plasmodium falciparum (isolate CDC / Honduras)) (UniProt Q27743). Briefly: PfLDH activity inhibition – cell lysate, 3D7 strain, counter-screen for P. falciparum growth inhibition project (AID 2304).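 Note: 0% = vehicle and 100% = reference inhibitor.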 Particulars: P. falciparum 3D7 crude extract, LDH APAD/NBT absorbance; at 2 µM; stronger effect = higher value. In general terms: Counterscreens check selectivity or assay interference.
Chain of L-lactate dehydrogenase (Plasmodium falciparum (isolate CDC / Honduras)) (Q27743 whole entry, looked up): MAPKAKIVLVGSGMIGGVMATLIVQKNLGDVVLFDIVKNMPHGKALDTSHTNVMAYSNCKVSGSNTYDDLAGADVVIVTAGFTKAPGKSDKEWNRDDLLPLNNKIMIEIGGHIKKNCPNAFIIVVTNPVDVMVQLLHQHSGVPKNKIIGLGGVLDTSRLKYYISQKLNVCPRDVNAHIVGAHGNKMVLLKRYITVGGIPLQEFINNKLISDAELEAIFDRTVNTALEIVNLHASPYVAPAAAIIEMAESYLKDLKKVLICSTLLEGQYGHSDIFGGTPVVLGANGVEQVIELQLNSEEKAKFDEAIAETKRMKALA

Experiment [4] can be described thus: inhibition of 3D7 malaria parasite growth – strain 3D7 (AID 2306).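 Note: 0% = DMSO wells and 100% = chloroquine plus artemisinin control wells.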 Particulars: P. falciparum 3D7 erythrocytic growth, LDH absorbance, 72 h; at 2 µM; stronger effect = higher value.
In experiment [5] the target is Calcium-dependent protein kinase 1 (Plasmodium falciparum (isolate 3D7)) (UniProt P62344). Briefly: PfCDPK1 kinase inhibitors, biochemical, TCAMS library (AID 1159585; cut-off not given, nearly all actives have IC50 up to about 0.98 µM;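 note: inhibitors leave more ATP so luminescence rises with inhibition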). The conditions noted are these: recombinant PfCDPK1, Kinase-Glo ATP depletion luminescence. On the technique in general: Kinase-Glo measures the ATP left after a reaction by luminescence.
Chain of Calcium-dependent protein kinase 1 (Plasmodium falciparum (isolate 3D7)) (P62344 whole entry, looked up): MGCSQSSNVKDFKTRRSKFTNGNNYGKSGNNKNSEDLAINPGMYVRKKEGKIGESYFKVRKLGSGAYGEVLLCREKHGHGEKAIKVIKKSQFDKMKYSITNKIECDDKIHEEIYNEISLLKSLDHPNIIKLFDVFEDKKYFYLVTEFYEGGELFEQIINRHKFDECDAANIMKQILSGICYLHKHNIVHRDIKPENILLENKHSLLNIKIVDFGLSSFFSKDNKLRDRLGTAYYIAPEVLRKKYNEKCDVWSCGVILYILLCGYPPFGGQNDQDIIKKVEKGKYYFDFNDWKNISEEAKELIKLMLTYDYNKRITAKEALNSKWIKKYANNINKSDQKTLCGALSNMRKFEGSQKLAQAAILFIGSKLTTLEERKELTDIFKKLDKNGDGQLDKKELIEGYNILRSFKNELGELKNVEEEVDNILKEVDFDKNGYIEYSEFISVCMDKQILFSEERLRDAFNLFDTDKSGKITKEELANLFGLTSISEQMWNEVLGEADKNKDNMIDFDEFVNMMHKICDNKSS
Experiment [6] concerns the target Plasmodium falciparum protein kinase 6 (PK6, PF3D7_1337100) (UniProt Q8IDW1). As to the kind of experiment: PfPK6 kinase inhibitors, biochemical, TCAMS library (AID 1159586). Particulars: recombinant PfPK6, Kinase-Glo ATP depletion luminescence.
Experiment [7] has as its target Protein kinase 7 (PK7), Plasmodium falciparum 3D7 (PF3D7_0213400) (UniProt Q7YTF7). As to the kind of experiment: inhibition of Plasmodium PK7 catalytic activity – biochemical, TCAMS antimalarial set, Kinase-Glo luminescence (AID 1159587). The conditions noted are these: recombinant PfPK7, Kinase-Glo ATP depletion luminescence.
Experiment [8] deals with Calcium-dependent protein kinase 4 (Plasmodium falciparum (isolate 3D7)) (UniProt Q8IBS5). As to the kind of experiment: PfCDPK4 kinase inhibitors, biochemical, TCAMS library (AID 1159588; cut-off not given, nearly all actives have IC50 up to about 0.91 µM). The conditions noted are these: recombinant PfCDPK4, Kinase-Glo ATP depletion luminescence.
Chain of Calcium-dependent protein kinase 4 (Plasmodium falciparum (isolate 3D7)) (Q8IBS5 whole entry, looked up): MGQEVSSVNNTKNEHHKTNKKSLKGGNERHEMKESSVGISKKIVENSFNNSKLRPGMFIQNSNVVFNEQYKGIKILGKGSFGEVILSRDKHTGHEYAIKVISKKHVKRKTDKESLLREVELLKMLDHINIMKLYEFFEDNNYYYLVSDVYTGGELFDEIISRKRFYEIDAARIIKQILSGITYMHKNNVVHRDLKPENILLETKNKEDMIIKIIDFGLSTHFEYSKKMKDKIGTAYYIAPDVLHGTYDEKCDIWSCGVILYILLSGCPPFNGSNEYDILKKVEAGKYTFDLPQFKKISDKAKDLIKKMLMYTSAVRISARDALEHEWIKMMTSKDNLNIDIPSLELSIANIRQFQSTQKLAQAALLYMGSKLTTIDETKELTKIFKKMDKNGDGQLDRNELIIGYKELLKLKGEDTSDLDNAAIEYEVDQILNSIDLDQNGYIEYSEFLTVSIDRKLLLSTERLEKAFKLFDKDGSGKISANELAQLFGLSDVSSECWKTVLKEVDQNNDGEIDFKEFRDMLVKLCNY

Each structure is given as a SMILES string. A number with no mark means an inactive call. For some of these results: Entries with a potency or affinity are not part of this list. Calls of active or inactive are those of the source. Unless noted, the rule behind the calls is not given here.

Chain of Plasmodium falciparum protein kinase 6 (PK6, PF3D7_1337100) (Q8IDW1 1-305): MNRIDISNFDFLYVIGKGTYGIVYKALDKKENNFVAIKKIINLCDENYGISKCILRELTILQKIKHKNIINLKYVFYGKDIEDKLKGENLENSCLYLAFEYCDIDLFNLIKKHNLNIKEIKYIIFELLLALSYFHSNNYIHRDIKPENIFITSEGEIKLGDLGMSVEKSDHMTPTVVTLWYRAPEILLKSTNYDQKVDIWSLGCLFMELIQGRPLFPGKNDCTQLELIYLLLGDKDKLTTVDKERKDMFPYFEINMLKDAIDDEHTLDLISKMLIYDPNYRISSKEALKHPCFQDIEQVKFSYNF
Chain of Protein kinase 7 (PK7), Plasmodium falciparum 3D7 (PF3D7_0213400) (Q7YTF7 1-343): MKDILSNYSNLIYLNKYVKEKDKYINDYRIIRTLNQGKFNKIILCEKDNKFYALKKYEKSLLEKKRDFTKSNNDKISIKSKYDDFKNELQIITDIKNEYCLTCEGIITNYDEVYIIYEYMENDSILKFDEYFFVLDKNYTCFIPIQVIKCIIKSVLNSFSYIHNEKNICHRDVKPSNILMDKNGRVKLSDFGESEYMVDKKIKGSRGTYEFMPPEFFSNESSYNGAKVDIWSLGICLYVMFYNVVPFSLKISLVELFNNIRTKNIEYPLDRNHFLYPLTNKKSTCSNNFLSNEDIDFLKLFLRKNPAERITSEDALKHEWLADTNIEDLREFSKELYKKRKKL

Usually inhibition stands for the change of the read-out against control, counted positive when it falls. On to `Cc1nc(-c2ccc(-c3ccc(C(=O)Nc4ccc(-n5ccnc5)c(N5CCN(C)CC5)c4)cc3)c(C)c2)no1`, for which the growth inhibition in experiment [1] and in experiment [4] was 100% (active) in each case. For the same compound, the inhibition in experiment [2] is 34%; in experiment [3], 2%. For the same compound, the outcome in experiment [5], in experiment [6], in experiment [7] and in experiment [8] was inactive.

Consider `Cc1ccc(-c2nnc3c4ccccc4c(C)nn23)cc1S(=O)(=O)N1CCN(CCO)CC1`, for which the growth inhibition was 62% (active) in experiment [1] and 85% (active) in experiment [4]. Besides, the results for the inhibition in experiment [2] and in experiment [3] were 16% and -4%, respectively. Further, the outcome in experiment [5], in experiment [6], in experiment [7] and in experiment [8] was inactive.

Regarding `CC(C)C[C@H](NC(=O)c1ccc(OCCN2CCOCC2)cc1)C(=O)N[C@H](/C=N/N(C)C(=O)c1ccccc1)CCc1ccccc1`, the growth inhibition in experiment [1] is 72% (active); in experiment [4] it was 91% (active). Moreover, the inhibition was 8% in experiment [2] and 1% in experiment [3]. The outcome in experiment [5], in experiment [6], in experiment [7] and in experiment [8] was inactive.

For the compound `Cc1ccc(-n2[nH]c(C)c(N=Nc3cccc(-c4cccc(NC(=O)OC(C)(C)C)c4)c3O)c2=O)cc1C`, the values for the growth inhibition in experiment [1] and in experiment [4] were 21% and 94% (active), respectively. The results for the inhibition in experiment [2] and in experiment [3] were 39% and -4%, respectively. The result in experiment [5], in experiment [6], in experiment [7] and in experiment [8] was inactive.

In the case of `COc1cccc(CNc2ncc(-c3ccsc3)c(-c3nccs3)n2)c1`, the growth inhibition in experiment [1] was 82% (active); in experiment [4] it was 89% (active). The inhibition in experiment [2] was 9%; in experiment [3], 3%. Moreover, the outcome in experiment [5], in experiment [6], in experiment [7] and in experiment [8] was inactive.

Regarding `NCCc1cccc(-c2cnc3[nH]cc(-c4ccc(C(=O)O)cc4)c3c2)c1`, the growth inhibition was 98% (active) in experiment [1] and 99% (active) in experiment [4]. Also, the values for the inhibition in experiment [2] and in experiment [3] were 4% and -2%, respectively. For the same compound, the result in experiment [5], in experiment [6], in experiment [7] and in experiment [8] was inactive.

For the compound `CCCC(=O)NC(NC(=S)Nc1ccc([N+](=O)[O-])cc1)C(Cl)(Cl)Cl` (stereo not given), the growth inhibition in experiment [1] is 14%; in experiment [4], 93% (active). The figures for the inhibition in experiment [2] and in experiment [3] were 10% and 4%, respectively. For the same compound, the result in experiment [5], in experiment [6], in experiment [7] and in experiment [8] was inactive.

For the compound `CCOC(=O)NC1=NC(C)(C)N(OCCCOc2ccc(C)cc2C)C(NC(=O)OCC)=N1`, the growth inhibition in experiment [1] was 98% (active); in experiment [4] it was 95% (active). In addition, the inhibition in experiment [2] is 63% (active); in experiment [3], 7%. The result in experiment [5], in experiment [6], in experiment [7] and in experiment [8] was inactive.

Regarding `COc1cc(Nc2nc(N)n(C(=O)c3ccc4c(c3)OCO4)n2)cc(OC)c1OC`, the results for the growth inhibition in experiment [1] and in experiment [4] were 40% and 90% (active), respectively. Besides, the inhibition in experiment [2] is 60% (active); in experiment [3] it was 1%. For the same compound, the outcome in experiment [5], in experiment [6], in experiment [7] and in experiment [8] was inactive.

For `C[C@H](Cc1ccc(C(=O)OCCOC(=O)c2ccc(C[C@@H](C)NC[C@H](O)c3cccc(C(F)(F)F)c3)cc2)cc1)NC[C@H](O)c1cccc(C(F)(F)F)c1`, the growth inhibition is 86% (active) in experiment [1] and 98% (active) in experiment [4]. The inhibition in experiment [2] is 10%; in experiment [3], -4%. The result in experiment [5], in experiment [6], in experiment [7] and in experiment [8] was inactive.

Consider `CCCC(=O)NC(c1ccc(C(C)C)cc1)c1ccc2cccnc2c1O` (stereo not given), for which the growth inhibition is 37% in experiment [1] and 90% (active) in experiment [4]. Also, the inhibition in experiment [2] is 50% (active); in experiment [3], 0%. Besides, the outcome in experiment [5], in experiment [6], in experiment [7] and in experiment [8] was inactive.

For `CCCCN(Cc1cccc(C(F)(F)F)c1Cl)c1ccc(C(O)(C(F)(F)F)C(F)(F)F)cc1`, the growth inhibition in experiment [1] was 55% (active); in experiment [4], 91% (active). Moreover, the inhibition in experiment [2] was 10%; in experiment [3], -3%. Moreover, the result in experiment [5], in experiment [6], in experiment [7] and in experiment [8] was inactive.

Consider `Cc1ccccc1Oc1nc2ccccc2nc1SCC(=O)NC(C)C`, for which the growth inhibition in experiment [1] was 55% (active); in experiment [4] it was 97% (active). The inhibition is -14% in experiment [2] and -1% in experiment [3]. In addition, the result in experiment [5], in experiment [6], in experiment [7] and in experiment [8] was inactive.

Turning to `Cc1ccc(NC(=O)c2cc(Br)cc(N3CCCN(C)CC3)c2)cc1F`, the figures for the growth inhibition in experiment [1] and in experiment [4] were 1% and 87% (active), respectively. In addition, the inhibition in experiment [2] is 15%; in experiment [3], -2%. Besides, the outcome in experiment [5], in experiment [6], in experiment [7] and in experiment [8] was inactive.

Consider `COc1cc(NC(=O)/C=C/c2ccc(-c3ccccc3)cc2)ccc1OCCN(C(C)C)C(C)C`, for which the growth inhibition is 62% (active) in experiment [1] and 94% (active) in experiment [4]. Also, the inhibition in experiment [2] is 58% (active); in experiment [3], -5%. Moreover, the outcome in experiment [5], in experiment [6], in experiment [7] and in experiment [8] was inactive.

As to `COc1ccc(-c2cccc(NC(=O)c3ccc(Cl)cc3)c2)cc1CN1CCNCC1`, the figures for the growth inhibition in experiment [1] and in experiment [4] were 22% and 96% (active), respectively. Further, the results for the inhibition in experiment [2] and in experiment [3] were 52% (active) and -3%, respectively. The result in experiment [5], in experiment [6], in experiment [7] and in experiment [8] was inactive.

Take `Cc1cc(N[C@@H](Cc2ccccc2)C(=O)NCCOc2ccccc2)nc(Nc2ccccc2)n1`: the growth inhibition in experiment [1] is 63% (active); in experiment [4] it was 100% (active). The results for the inhibition in experiment [2] and in experiment [3] were 2% and -2%, respectively. In addition, the result in experiment [5], in experiment [6], in experiment [7] and in experiment [8] was inactive.

With `Nc1ccc2nc(C=Cc3ccccc3)[nH]c2c1`, the growth inhibition in experiment [1] is 89% (active); in experiment [4] it was 92% (active). In addition, the results for the inhibition in experiment [2] and in experiment [3] were 7% and 1%, respectively. For the same compound, the outcome in experiment [5], in experiment [6], in experiment [7] and in experiment [8] was inactive.

On to `CC(C)NCc1cccc(-c2cccc(NC(=O)c3cccc(C#N)c3)c2)c1`, for which the growth inhibition in experiment [1] was 22%; in experiment [4] it was 99% (active). In addition, the inhibition in experiment [2] was 12%; in experiment [3], -4%. The result in experiment [5], in experiment [6], in experiment [7] and in experiment [8] was inactive.

In the case of `CN1CCN(c2ccc(CNc3ccc4ncc(-c5cccc(OC(F)(F)F)c5)n4n3)cc2)CC1`, the growth inhibition in experiment [1] was 78% (active); in experiment [4], 89% (active). For the same compound, the inhibition is 25% in experiment [2] and 3% in experiment [3]. In addition, the result in experiment [5], in experiment [6], in experiment [7] and in experiment [8] was inactive.
